40 compounds from PubChem BioAssay (EPA / NIEHS) can be followed below.

Where “and” joins values, the source holds several entries; their conditions need not be identical. Identical values can stand only once. Records with an inconclusive call do not appear. Calls of active or inactive are those of the source. Rule for the calls: active = hit-call score of the fitted dose curve at least 0.9, where 1 is the maximum; inconclusive = response in the unintended direction; inactive = score below 0.9.

In general, AC50 refers to the midpoint of the concentration-response curve, whichever way the signal moves.

The experiment in a line: TOX21_p53_BLA_p4_viability: Viability Assessment in the Tox21 HCT-116 p53 Agonism Beta-lactamase Assay, Phase 4 (AID 2283597).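 Note: hits lower the luminescence signal meaning cytotoxicity.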 The text has this: TOX21_p53_BLA_p4 is a cell-based, single-readout assay that uses HCT116, a human intestinal cell line, […] in a 1536-well plate.TOX21_p53_BLA_p4_viability is an assay readout measuring cellular ATP content and detected with CellTiter-Glo Luciferase-coupled ATP quantitation.TOX21_p53_BLA_p4_viability used a type of viability reporter where loss-of-signal activity can be used to understand changes in the cell viability. Furthermore, this assay endpoint can be referred to as a secondary readout, because this assay has produced multiple assay endpoints where this one serves a viability function. To generalize the intended target to other relatable targets, this assay endpoint is annotated to the cell cycle intended target family, where the subfamily is cytotoxicity.
Thawing Method: Place 14 mL of pre-warmed thaw medium into a 15 mL of conical tub. Remove the vial of cells to be thawed from liquid nitrogen and thaw rapidly by placing at 37C in a water bath with gentle agitation for 1-2 minutes. Decontaminate the vial by wiping with 70% ethanol before opening in a biological safety cabinet. Transfer the vial contents drop-wise into 14 mL of thaw medium in a sterile 15-mL conical tub. Centrifuge cells at 900 rpm for 4 minutes and resuspend in thaw medium. Transfer contents to the T75 tissue culture flask containing Thaw Medium and place flask in a humidified 37C/5% CO2 incubator. Switch to growth medium at first passage.Propagation Method: Aspirate medium, rinse once in DPBS, add 0.25% Trypsin/EDTA and swirl to coat the cell evenly. Add an equal volume of Growth Medium to inactivate Trypsin after 2-3 minutes incubation at 37C. Centrifuge cells at 900 rpm for 4 minutes and resuspend in growth medium. Cell should be passage or fed at least twice a week.Assay Protocol: Harvest cells from culture in growth medium and resuspend in assay medium. 2.2 Dispense 4000 cells/5 uL/well into 1536-well black/clear bottom plates using a Multidrop dispenser. After the cells were incubated at 37C for 5 hours, 23 nL of compounds dissolved in DMSO were transferred to the assay plate by a PinTool resulting in a 217-fold dilution. Incubate the plates for 16 hours at 37C, 5% CO2. Add 1 uL of 6X LiveBLAzer FRET B/G (CCF4-AM) Substrate Mixture to each well using a BioRAPTR dispenser and incubate the plates at room temperature for 2 hours. Measure fluorescence intensity at 460 and 530 nm emission and 405 nm excitation by an Envision detector. Data is expressed as the ratio of 460nm/530nm emissions. Add 4 uL of Cell-titer Glo to each well using BioRAPTR and incubate the plates at room temperature for […]. For cell viability readout that measures cytotoxicity, 4 ul/well of CellTiter-Glo reagent was added into the assay plates using a Flying Reagent Dispenser. After 30 min incubation at room temperature, the luminescence intensity in the plates was measured using a ViewLux plate reader.
On to `C=CCOC(=O)CCCCCC`, for which the call was inactive.
For `CC1(C)O[C@@H]2C[C@H]3[C@@H]4CCC5=CC(=O)C=C[C@]5(C)[C@@]4(F)[C@@H](O)C[C@]3(C)[C@]2(C(=O)CO)O1`, the call was inactive.
The same measure, in the same setting: next, `Nc1ccc(N)c2c1C(=O)c1ccccc1C2=O`: “inactive”.
On the same count and under the same terms, next, `C=CC(=O)OCCCC`: “inactive”; `C=C(C)C(=O)OCCOC1CC2CC1C1C=CCC21` (stereo not given): “inactive”; `CCc1ncc(C)[nH]1`: “inactive”.
`CCCCC(CC)COC(=O)c1ccc(O)cc1` (stereo not given): the AC50 was 72.2 µM (active) and 45.9 µM (active).
As for `c1ccc(Oc2ccccc2)cc1`, the compound was called inactive.
As to `Nc1ccccc1[N+](=O)[O-]`, the result was inactive.
The same measure, in the same setting: next, `CC(C)OCCO`: “inactive”; `C=C(C#N)C(=O)OCC`: “inactive”.
On to `Cc1cc(=O)oc2cc(N(C)C)ccc12`, for which the result was inactive.
The same measure, in the same setting: next, `CCCCCC(C=O)=Cc1ccccc1`: “inactive”; `CCC1(c2ccccc2)C(=O)NCNC1=O`: “inactive”.
Still for that read-out and setting: next, `CC(C)CC(C)CC(O)CC(C)C` (stereo not given): “inactive”.
On the same count and under the same terms, next, `C=C(C)C(=O)OCCOCCOCCOCCOC(=O)C(=C)C`: “inactive”.
`Cc1c(C2(c3cc(Br)c(O)c(Br)c3C)OS(=O)(=O)c3ccccc32)cc(Br)c(O)c1Br`: the AC50 was 28.4 µM (active).
Regarding `OC[C@H]1O[C@@H](Oc2ccc(O)cc2)[C@H](O)[C@@H](O)[C@@H]1O`, the compound was called inactive.
On the same count and under the same terms, next, `C=C(CC(=O)O)C(=O)O`: “inactive”.
For `C[C@H](CCC(=O)NCC(=O)O)[C@H]1CC[C@H]2[C@@H]3[C@H](O)C[C@@H]4C[C@H](O)CC[C@]4(C)[C@H]3C[C@H](O)[C@]12C`, the result was inactive.
Same read-out and setting: next, `CN1C(=O)c2ccccc2C1=O`: “inactive”; `c1ccc2cc(Nc3ccc(Nc4ccc5ccccc5c4)cc3)ccc2c1`: “inactive”; `O=C(Nc1ccc2c(c1)Cc1ccccc1-2)C(F)(F)F`: “inactive”.
As for `C[Si](C)(C)O[Si](C)(C)C`, the compound was called inactive.
On the same count and under the same terms, next, `CCOc1ccc(NC(=O)CC(C)O)cc1` (stereo not given): “inactive”; `COc1cc([C@@H]2c3cc4c(cc3[C@@H](O[C@@H]3O[C@@H]5CO[C@@H](C)O[C@H]5[C@H](O)[C@H]3O)[C@H]3COC(=O)[C@H]23)OCO4)cc(OC)c1O`: “inactive”.
On the same count and under the same terms, next, `CCCCCCCCCC(C)C=O` (stereo not given): “inactive”; `CC(C)=CCCC(C)CCOC=O` (stereo not given): “inactive”; `C=CCCCCCCCCCC`: “inactive”.
The same measure, in the same setting: next, `CCCC[P+](CCCC)(CCCC)CCCC`: “inactive”.
Take `Brc1ccc(Br)c(Br)c1`: the outcome was inactive.
As for `[O-]n1ccccc1=S.[O-]n1ccccc1=S.[Zn+2]`, the AC50 is 15.4 µM (active) [middle of 4 runs].
In the case of `CC(C)CCCCCCc1ccc(OCCOCCO)cc1`, the compound was classed as inactive.
Consider `Cc1[nH]c(=O)c(C#N)cc1-c1ccncc1`, for which the compound was called inactive.
Regarding `COC(=O)C=C(C)CCC=C(C)C`, the result was inactive.
As for `COC(=O)Nc1ccc(Cl)c(Cl)c1`, the compound was classed as inactive.
Same read-out and setting: next, `COc1ccccc1N=Nc1c(S(=O)(=O)O)cc2cc(S(=O)(=O)O)cc(NC(C)=O)c2c1O`: “inactive”; `CSc1c(Cl)c(Cl)c(Cl)c(Cl)c1Cl`: “inactive”; `Cc1cc(S(=O)(=O)O)ccc1N=Nc1c(O)ccc2ccccc12`: “inactive”.
`CCCC(=O)OC(C)(C)Cc1ccccc1`: the compound was classed as inactive.
